# Reference: PubChem BioAssay (NCATS)
# Where “and” joins values, the source holds several entries; their conditions need not be identical. Equal values may be shown once. Values without a mark were called inactive. Results filed as inconclusive are left out. Calls of active or inactive are those of the source. Unless noted, calls follow the shape of the dose curve; as a rule, active = well fitted curve in either direction with a large enough effect (not every such curve was filed as active); inconclusive = small, poorly fitted or top-dose-only effect, or another doubt; inactive = flat fitted curve, though single readings scatter.
# Columns and labels:
# [1] = molecular target: Lysosomal acid glucosylceramidase (Homo sapiens) (UniProt P04062); assay: Glucocerebrosidase-p2 (AID 348; in the data active = potency below about 10 µM; also: potency is read from the fitted curve at half-maximal effect); settings: purified GBA, blue fluorogenic substrate, 40 min
# Sequence of Lysosomal acid glucosylceramidase (Homo sapiens) (P04062 whole entry, looked up): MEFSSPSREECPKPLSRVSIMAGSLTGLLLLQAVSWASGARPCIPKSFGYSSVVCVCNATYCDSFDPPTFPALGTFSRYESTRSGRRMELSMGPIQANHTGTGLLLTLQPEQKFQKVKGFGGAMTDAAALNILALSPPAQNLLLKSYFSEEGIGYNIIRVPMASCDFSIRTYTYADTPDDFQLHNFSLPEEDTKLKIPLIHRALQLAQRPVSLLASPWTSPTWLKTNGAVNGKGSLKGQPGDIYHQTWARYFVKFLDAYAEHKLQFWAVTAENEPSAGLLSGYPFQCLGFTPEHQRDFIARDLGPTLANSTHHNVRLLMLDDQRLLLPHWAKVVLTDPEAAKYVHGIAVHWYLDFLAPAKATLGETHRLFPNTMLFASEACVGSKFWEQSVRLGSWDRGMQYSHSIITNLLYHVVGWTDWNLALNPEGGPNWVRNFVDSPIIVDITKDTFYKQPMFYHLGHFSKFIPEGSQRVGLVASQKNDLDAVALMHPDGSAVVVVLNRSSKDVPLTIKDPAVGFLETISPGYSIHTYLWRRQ
# How it was run: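 Normal human glucocerebrosidase (0.2 nM) with blue fluorogenic substrate (80 uM final) in citrate/phosphate pH 5.9 with 10mM sodium taurocholate, 0.01% tween-20; 40 min RT, NaOH/glycine stop; fluorescence Ex 365/Em 440; AC50 from a titration from 0.6 nM upwards.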
# [2] = AP1 Signaling Pathway (AID 357); also: % is scaled to controls: 0 for no effect and ±100 for the full control effect
# How it was run: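 ME-180 cells with beta-lactamase reporter under AP-1 response element, stimulated with EC50 EGF; compounds tested in titration series, 5 h at 37 °C. CCF4 substrate added 2.5 h at room temperature; 460/530 nm emission ratio gave %activity and AC50.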
# [3] = NFAT Signaling Pathway (AID 444);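 also: carbachol stimulus at about its EC50 of 1 µM final; % is scaled to controls: 0 for no effect and ±100 for the full control effect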
# How it was run: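 Jurkat cells carrying an NFAT-driven β-lactamase reporter and co-transfected muscarinic M1 receptor were treated with compound plus carbachol (1 uM final, an EC50 level) for 5 h at 37 °C. CCF4 loading followed for 1 h at RT; 460/530 nm ratio gave %activity.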
# [4] = Stat Signaling Pathway (AID 446); settings: ME-180 (cervical carcinoma) SIE beta-lactamase reporter, IL-6 stimulated, 5 h;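 also: ME-180 cervical cancer cells given 40 pM IL-6 alongside compound; SIE-controlled beta-lactamase reporter measured as 460/530 nm FRET emission ratio; % is scaled to controls: 0 for no effect and ±100 for the full control effect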
# How it was run: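 Emission at 460 and 530 nm (excitation 405 nm) reports SIE-controlled beta-lactamase in ME-180 cells. Cells received compound with 40 pM IL-6 for 5 hrs at 37 C; data scaled between 300 pM IL-6 and 125 nM JAK-inhibitor controls.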
# [5] = molecular target: Glucocorticoid receptor (Homo sapiens) (UniProt P04150); assay: GR-GFP Redistribution (AID 450;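 active = compounds whose dose series gives a full or clear partial fitted curve of increased nuclear translocation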; also: potency is read from the fitted curve at half-maximal effect); settings: U2OS GR-GFP nuclear translocation, laser cytometry, 2 h
# Sequence of Glucocorticoid receptor (Homo sapiens) (P04150 whole entry, looked up, the tested form may be a part): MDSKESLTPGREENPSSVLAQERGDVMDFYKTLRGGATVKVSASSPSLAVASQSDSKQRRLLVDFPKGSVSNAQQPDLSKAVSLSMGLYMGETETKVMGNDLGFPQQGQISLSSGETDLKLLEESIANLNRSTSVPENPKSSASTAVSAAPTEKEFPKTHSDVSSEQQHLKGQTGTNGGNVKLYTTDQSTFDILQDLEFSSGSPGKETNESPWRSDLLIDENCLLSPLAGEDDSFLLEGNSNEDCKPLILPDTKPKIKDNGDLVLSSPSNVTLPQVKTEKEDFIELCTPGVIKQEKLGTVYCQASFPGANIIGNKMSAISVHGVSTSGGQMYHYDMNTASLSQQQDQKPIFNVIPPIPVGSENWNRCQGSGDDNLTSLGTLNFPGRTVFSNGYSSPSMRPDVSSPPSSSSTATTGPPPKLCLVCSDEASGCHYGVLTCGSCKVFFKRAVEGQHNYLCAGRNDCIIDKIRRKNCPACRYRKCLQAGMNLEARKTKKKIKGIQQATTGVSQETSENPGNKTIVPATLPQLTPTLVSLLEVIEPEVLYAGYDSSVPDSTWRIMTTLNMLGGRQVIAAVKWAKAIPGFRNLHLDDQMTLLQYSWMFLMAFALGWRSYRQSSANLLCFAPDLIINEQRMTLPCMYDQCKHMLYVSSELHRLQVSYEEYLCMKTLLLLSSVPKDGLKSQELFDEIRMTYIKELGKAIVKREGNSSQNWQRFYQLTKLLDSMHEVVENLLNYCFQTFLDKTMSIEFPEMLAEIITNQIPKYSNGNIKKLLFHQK
# [6] = molecular target: Glucocorticoid receptor (Homo sapiens) (UniProt P04150); assay: GR-EFC Redistribution (AID 451; calls by dose curve; also: potency is read from the fitted curve at half-maximal effect); settings: CHO-K1 GR-EFC translocation, beta-gal luminescence, 2 h
# How it was run: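 CHO-K1 cells stably expressing nuclear-localized β-gal enzyme acceptor and GR fused C-terminally to the enzyme donor fragment; ligand-driven nuclear translocation restores β-gal by complementation. Compounds titrated up to 46 uM final, 2 h at 37 °C; luminescence read.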
# [7] = molecular target: Mitogen-activated protein kinase 10 (Mus musculus) (UniProt Q61831); assay: JNK3 AlphaScreen Assay (AID 530);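 also: kinase came from lysate of stimulated human HepG2 cells; signal reports phosphorylation of biotinylated GST-cJun 1-79 at Ser73 with 10 µM ATP; % is scaled to controls: 0 for no effect and ±100 for the full control effect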
# How it was run: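 Biotinylated GST-cJun(1-79) served as substrate for JNK3 in HepG2 lysates stimulated with IL-1beta and TNF-alpha. ATP was 10 uM final, pH 7.6. Ser73 phosphorylation was quantified by AlphaScreen (680 nm excitation).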
# [8] = molecular target: Cytochrome P450 1A2 (Homo sapiens) (UniProt P05177); assay: p450-cyp1a2 (AID 410; calls by dose curve; also: potency is read from the fitted curve at half-maximal effect;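 as to activity change, negative = inhibition: -100% = full effect of reference inhibitor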)
# Sequence of Cytochrome P450 1A2 (Homo sapiens) (P05177 whole entry, looked up): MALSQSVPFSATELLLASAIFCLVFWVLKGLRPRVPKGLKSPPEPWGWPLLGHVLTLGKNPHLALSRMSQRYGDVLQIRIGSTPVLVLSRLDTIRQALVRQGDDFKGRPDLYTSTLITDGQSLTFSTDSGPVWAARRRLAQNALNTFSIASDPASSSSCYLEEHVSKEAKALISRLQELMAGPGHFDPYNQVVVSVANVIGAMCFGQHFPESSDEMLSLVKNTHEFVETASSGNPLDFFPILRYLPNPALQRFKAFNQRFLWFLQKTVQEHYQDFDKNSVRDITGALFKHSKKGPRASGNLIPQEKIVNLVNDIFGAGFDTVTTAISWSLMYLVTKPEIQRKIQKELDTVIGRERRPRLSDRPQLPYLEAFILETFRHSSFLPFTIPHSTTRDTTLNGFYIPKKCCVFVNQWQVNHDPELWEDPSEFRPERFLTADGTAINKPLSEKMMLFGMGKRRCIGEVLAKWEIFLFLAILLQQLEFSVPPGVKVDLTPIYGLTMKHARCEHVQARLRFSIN
# How it was run: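 Read-out is luminescence from luciferin produced by CYP1A2 demethylation of Luciferin-ME (100uM, at Km). Detection reagent stopped the 60 min NADPH-dependent reaction; signals were normalized to 57 uM furafylline.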
# [9] = Cell Viability - BJ (AID 421; calls by dose curve;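 also: potency is read from the fitted curve at half-maximal effect; cells exposed to compound for 40 hours at 37 °C before readout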); settings: BJ fibroblast viability, qHTS
# How it was run: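 Cytotoxicity in human BJ foreskin fibroblasts is scored as loss of cellular ATP after a 40-hour exposure, measured by luciferase luminescence. Controls are DMSO and 100 uM tamoxifen.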
# [10] = Cell Viability - Jurkat (AID 426;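 active = dose-dependent loss of cell ATP signal giving a full or clear fitted curve, ranked by lower potency value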;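 also: potency is read from the fitted curve at half-maximal effect; cells exposed to compound for 40 hours at 37 °C before ATP read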); settings: qHTS
# How it was run: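 Cytotoxicity was scored as loss of cellular ATP, measured by luciferase-based luminescence, in Jurkat clone E6-1 cells after 40 h compound treatment; tamoxifen and doxorubicin served as positive controls.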
# [11] = Cell Viability - Hek293 (AID 427;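 active = compounds whose dose-response curve shows a full or clear partial loss of cell viability, called from curve shape rather than a numeric limit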;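 also: potency is read from the fitted curve at half-maximal effect; cells exposed to compound for 40 hours at 37 °C before reading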); settings: qHTS
# How it was run: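 qHTS, human embryonic kidney (adenovirus-transformed) cells; 40 hr cpd, 37 °C; CellTiter-Glo ATP luminescence. Norm: DMSO = 0, 100 uM tamoxifen = 100% inhibition. Hill-fit AC50.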
# [12] = Cell Viability - HepG2 (AID 433; calls by dose curve;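 also: potency is read from the fitted curve at half-maximal effect; potency for ATP loss meaning cytotoxicity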); settings: qHTS
# How it was run: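 HepG2 hepatocellular carcinoma cells (1500/well) were treated with compounds for 40 h at 37 °C in complete medium; intracellular ATP was read by CellTiter-Glo luminescence. Data were normalized to DMSO and 100 uM tamoxifen, and AC50 came from Hill fits.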
# [13] = Cell Viability - MRC5 (AID 434; calls by dose curve;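 also: potency is read from the fitted curve at half-maximal effect; potency reflects cytotoxicity seen as loss of intracellular ATP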); settings: MRC5 lung fibroblast viability, qHTS
# How it was run: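 Decrease in intracellular ATP, quantified by luciferase light output, reflects compound toxicity toward MRC5 cells exposed for 40 hr in complete culture medium. Concentration-response curves, scaled between DMSO and 100 uM tamoxifen, gave AC50 values.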
# [14] = Cell Viability - SK-N-SH (AID 435; calls by dose curve;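 also: potency is read from the fitted curve at half-maximal effect; compound exposure lasted 40 h at 37 °C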); settings: SK-N-SH neuroblastoma cell viability qHTS
# How it was run: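 SK-N-SH human neuroblastoma cells (1500/well) were exposed to compounds in complete medium for 40 h at 37 °C, and intracellular ATP was then measured by CellTiter-Glo luminescence. AC50 was taken from Hill fits, normalized to DMSO and 100 uM tamoxifen.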
# [15] = Cell Viability - N2a (AID 540; active = well fitted curve in the direction sought with a large enough effect; an effect the other way counts as inactive or inconclusive;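 also: plate controls were DMSO alone for no effect and tamoxifen control for full effect; nearly all actives have a fitted effect of over 45% in size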); settings: N2a mouse neuroblastoma cell viability; activity change, negative = cytotoxicity: at 92.2 µM (top of the series)
# How it was run: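 In this qHTS cytotoxicity screen, ATP-dependent luciferase luminescence reports viable N2a cells after a 40 hr compound exposure in complete culture medium. Potencies are AC50 values from standard Hill equation fits.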
# [16] = Cell Viability - HUV-EC-C (AID 542; active = well fitted curve in the direction sought with a large enough effect; an effect the other way counts as inactive or inconclusive; also: nearly all actives have a fitted effect of over 35% in size; also: potency is read from the fitted curve at half-maximal effect)
# How it was run: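 Concentration-dependent ATP loss in HUV-EC-C cells is the measure. Exposure lasts 40 hr at 37 °C; luminescence follows CellTiter-Glo addition, and Hill fits give AC50.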
# [17] = Cell Viability - SH-SY5Y (AID 544; active = well fitted curve in the direction sought with a large enough effect; an effect the other way counts as inactive or inconclusive;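 also: 0% = DMSO alone and -100% = 100 µM tamoxifen; nearly all actives have a fitted effect of over 55% in size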); settings: SH-SY5Y neuroblastoma cell viability; viability change, negative = cytotoxic: at 92.2 µM (top of the series)
# How it was run: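 Quantitative HTS in SH-SY5Y neuroblastoma cells, 40 hr treatment at 37 °C, ATP content by luciferase luminescence; AC50 from Hill fits.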
# [18] = Cell Viability - Renal Proximal Tubule (AID 545; active = well fitted curve in the direction sought with a large enough effect; an effect the other way counts as inactive or inconclusive;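 also: 0% = DMSO only and -100% = 100 µM tamoxifen; nearly all actives have a fitted effect of over 40% in size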); settings: renal proximal tubule cells viability, primary cells of rat origin; activity change, negative = cytotoxicity: at 91.7 µM (top of the series)
# How it was run: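 Primary rat renal proximal tubule cells (1000/well) were treated with compounds for 40 hr at 37 °C in complete medium. Intracellular ATP was measured by CellTiter-Glo luminescence, and AC50 values came from Hill-equation fits of concentration-response data.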
# [19] = Cell Viability - Mesenchymal (AID 546; active = well fitted curve in the direction sought with a large enough effect; an effect the other way counts as inactive or inconclusive;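 also: cells exposed to compound for 40 hours before reading; 0% = DMSO only and -100% = 100 µM tamoxifen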); settings: mesenchymal cells viability, qHTS; activity change, negative = cytotoxicity: at 91.7 µM (top of the series)
# How it was run: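 In this qHTS cytotoxicity format, glomerulus-derived human mesenchymal kidney cells received compound for 40 hr, then luciferase-based ATP quantitation. Concentration-response data were fitted with the Hill equation.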
# [20] = Cell Viability - H-4-II-E (AID 543; active = well fitted curve in the direction sought with a large enough effect; an effect the other way counts as inactive or inconclusive; also: nearly all actives have a fitted effect of over 35% in size; also: potency is read from the fitted curve at half-maximal effect)
# How it was run: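 AC50 from Hill-modelled qHTS concentration-response curves. H-4-II-E rat hepatoma cells in complete medium, 40 hr exposure at 37 °C, viability by CellTiter-Glo ATP luminescence.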
structure (smiles),measurement,setting,value
O=C(O)CCc1nc(-c2ccccc2)c(-c2ccccc2)o1,Potency,[1],> 11.4 µM
same,outcome,[2],inactive
same,outcome,[3],inactive
same,"activity, negative = inhibition",[4]; at 7.69 µM (top of the series),5.68%
same,"activity, negative = inhibition",[4]; at 17.2 µM (top of the series),-0.803%
same,"activity, negative = inhibition",[4]; at 38 µM (top of the series),-12.8%
same,Potency,[5],> 46 µM and > 20.6 µM
same,Potency,[6],> 46 µM and > 20.6 µM and > 9.22 µM
same,outcome,[7],inactive
CCN1CCC[C@H]1CNC(=O)c1cc(S(N)(=O)=O)ccc1OC,outcome,[2],inactive
same,Potency,[8],inactive
same,outcome,[3],inactive
same,"activity, negative = inhibition",[4]; at 17.2 µM (top of the series),8.96%
same,Potency,[5],> 20.6 µM and > 46 µM
same,Potency,[6],> 20.6 µM and > 46 µM
same,outcome,[7],inactive
O=c1c(-c2ccc(O)cc2)coc2cc(O)ccc12,outcome,[2],inactive
same,Potency,[8],15.8 µM (active)
same,Potency,[9],> 92 µM
same,Potency,[10],> 92 µM
same,Potency,[11],> 92 µM
same,Potency,[12],> 92 µM
same,Potency,[13],> 92 µM
same,Potency,[14],> 92 µM
same,outcome,[3],inactive
same,"activity, negative = inhibition",[4]; at 38 µM (top of the series),-22%
same,Potency,[5],> 46 µM
same,Potency,[6],> 46 µM
same,outcome,[7],inactive
same,Potency,[15],inactive
same,Potency,[16],inactive
same,Potency,[17],inactive
same,Potency,[18],inactive
same,Potency,[19],inactive
c1cc(-c2sc(-c3ccncc3)c(-c3ccncc3)c2-c2ccncc2)ccn1,Potency,[1],> 11.4 µM
same,outcome,[2],inactive
same,Potency,[8],3.16 µM (active)
same,outcome,[3],inactive
same,"activity, negative = inhibition",[4]; at 7.69 µM (top of the series),7.72%
same,Potency,[5],> 46 µM
same,Potency,[6],> 9.22 µM
same,"activity change, negative = inhibition",[7],-6.48% [at 11.4 µM]
CCCNC(=O)NS(=O)(=O)c1ccc(Cl)cc1,outcome,[2],inactive
same,Potency,[8],inactive
same,Potency,[9],> 92 µM
same,Potency,[10],> 92 µM
same,Potency,[11],> 92 µM
same,Potency,[12],> 92 µM
same,Potency,[13],> 92 µM
same,Potency,[14],> 92 µM
same,outcome,[3],inactive
same,"activity, negative = inhibition",[4]; at 17.2 µM (top of the series),-8.89% and -0.985%
same,"activity, negative = inhibition",[4]; at 38 µM (top of the series),-1.14%
same,Potency,[5],> 46 µM and > 20.6 µM
same,Potency,[6],> 46 µM and > 20.6 µM
same,outcome,[7],inactive
same,Potency,[15],inactive
same,Potency,[16],inactive
same,Potency,[20],inactive
same,Potency,[17],inactive
same,Potency,[18],inactive
same,Potency,[19],inactive
CC/C(=C(\c1ccccc1)c1ccc(OCCN(C)C)cc1)c1ccccc1,outcome,[2],inactive
same,Potency,[10],31.5 µM (active)
same,Potency,[12],46.2 µM (active)
same,Potency,[13],60.3 µM (active)
same,Potency,[14],49.1 µM (active)
same,outcome,[3],inactive
same,"activity, negative = inhibition",[4]; at 17.2 µM (top of the series),14.2%
same,"activity, negative = inhibition",[4]; at 38 µM (top of the series),2.62%
same,Potency,[5],> 46 µM and > 20.6 µM
same,Potency,[6],> 46 µM and > 20.6 µM
same,outcome,[7],inactive
same,"activity change, negative = cytotoxicity",[15],-117% (active)
same,Potency,[16],50.1 µM (active)
same,Potency,[20],50.1 µM (active)
same,"viability change, negative = cytotoxic",[17],-99.3% (active)
same,"activity change, negative = cytotoxicity",[18],-109% (active)
same,"activity change, negative = cytotoxicity",[19],-91.4% (active)
CC(=O)c1ccc(S(=O)(=O)NC(=O)NC2CCCCC2)cc1,outcome,[2],inactive
same,Potency,[8],inactive
same,Potency,[9],> 92 µM
same,Potency,[10],> 92 µM
same,Potency,[11],> 92 µM
same,Potency,[12],> 92 µM
same,Potency,[13],> 92 µM
same,Potency,[14],> 92 µM
same,outcome,[3],inactive
same,"activity, negative = inhibition",[4]; at 17.2 µM (top of the series),-1.46%
same,"activity, negative = inhibition",[4]; at 38 µM (top of the series),-26.2%
same,Potency,[5],> 46 µM and > 20.6 µM
same,Potency,[6],> 46 µM and > 20.6 µM
same,outcome,[7],inactive
same,Potency,[15],inactive
same,Potency,[16],inactive
same,Potency,[20],inactive
same,Potency,[17],inactive
same,Potency,[18],inactive
same,Potency,[19],inactive
C[C@@H](O)[C@H]1C(=O)N2C(C(=O)O)=C(S[C@@H]3CN[C@H](C(=O)N(C)C)C3)[C@H](C)[C@H]12,outcome,[2],inactive
same,Potency,[8],inactive
same,outcome,[3],inactive
same,"activity, negative = inhibition",[4]; at 17.2 µM (top of the series),-18.6%
same,Potency,[5],> 20.6 µM
same,Potency,[6],> 20.6 µM
same,outcome,[7],inactive
